{"source": "the supplement of paper PMC8728848", "binders": {"B1": {"name": "MPA (Maclura pomifera) (protein)", "chain": "GVTFDDGAYTGIREINFEYNSETAIGGLRVTYDLNGMPFVAEDHKSFITGFKPVKISLEFPSEYIVEVSGYVGKVEGYTVIRSLTFKTNKQTYGPYGVTNGTPFSLPIENGLIVGFKGSIGYWLDYFSIYLSLNGPNGKSQSIIVGPWGDRVTN"}}, "assay_in_all_cases": "glycan array binding signal (z-score within array); higher = stronger binding", "conditions_in_all_cases": "glycan notation: IUPAC condensed, linker removed", "key": {"[1]": {"target": "Fuc(a1-2)Gal(b1-3)GalNAc", "how_it_was_run": "(§1)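 From the Consortium for Functional Glycomics database, 3228 arrays were curated, keeping only those whose protein sequence was available. Binding is given as a within-array Z-score averaged across arrays sharing a protein sequence and across linkers. Negative Z-scores can be read as non-binding.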"}, "[2]": {"target": "Fuc(a1-4)GlcNAc", "how_it_was_run": "as §1"}, "[3]": {"target": "Gal(a1-3)[Gal(a1-4)]Gal(b1-4)GlcNAc", "how_it_was_run": "as §1"}, "[4]": {"target": "Gal(b1-3)GalNAc(b1-3)Gal(a1-4)Gal(b1-4)Glc", "how_it_was_run": "as §1"}, "[5]": {"target": "Gal(b1-4)GalNAc(b1-3)[Fuc(a1-2)]Gal(b1-4)GlcNAc", "how_it_was_run": "as §1"}, "[6]": {"target": "Gal(b1-4)GlcNAc(b1-3)GalNAc", "how_it_was_run": "as §1"}, "[7]": {"target": "Gal(b1-4)GlcNAc(b1-6)GalNAc", "how_it_was_run": "as §1"}, "[8]": {"target": "Gal3S6S(b1-4)GlcNAc", "how_it_was_run": "as §1"}, "[9]": {"target": "GalNAc(b1-3)GalNAc", "how_it_was_run": "as §1"}, "[10]": {"target": "GlcNAc(b1-2)Gal(b1-3)GalNAc", "how_it_was_run": "as §1"}, "[11]": {"target": "GlcNAc(b1-3)Gal(b1-3)GalNAc", "how_it_was_run": "as §1"}, "[12]": {"target": "GlcNAc(b1-3)GalNAc", "how_it_was_run": "as §1"}, "[13]": {"target": "GlcNAc(b1-6)Gal(b1-4)GlcNAc", "how_it_was_run": "as §1"}, "[14]": {"target": "Man(a1-2)Man(a1-3)[Man(a1-6)]Man(a1-6)[Man(a1-2)Man(a1-3)]Man(b1-4)GlcNAc(b1-4)GlcNAc", "how_it_was_run": "as §1"}, "[15]": {"target": "Man(b1-4)GlcNAc", "how_it_was_run": "as §1"}, "[16]": {"target": "Neu5Ac(a2-8)Neu5Ac(a2-8)Neu5Ac", "how_it_was_run": "as §1"}}, "note": "The sample as a whole holds a higher share of the strongest signals than the screen did."}
{"binder": "B1", "values": [{"measurement": "glycan array binding signal (z-score)", "setting": "[1]", "value": 2.25}, {"measurement": "glycan array binding signal (z-score)", "setting": "[2]", "value": -0.223}, {"measurement": "glycan array binding signal (z-score)", "setting": "[3]", "value": -0.16}, {"measurement": "glycan array binding signal (z-score)", "setting": "[4]", "value": -0.24}, {"measurement": "glycan array binding signal (z-score)", "setting": "[5]", "value": -0.249}, {"measurement": "glycan array binding signal (z-score)", "setting": "[6]", "value": 5.97}, {"measurement": "glycan array binding signal (z-score)", "setting": "[7]", "value": -0.161}, {"measurement": "glycan array binding signal (z-score)", "setting": "[8]", "value": -0.233}, {"measurement": "glycan array binding signal (z-score)", "setting": "[9]", "value": 6.31}, {"measurement": "glycan array binding signal (z-score)", "setting": "[10]", "value": 5.63}, {"measurement": "glycan array binding signal (z-score)", "setting": "[11]", "value": 3.46}, {"measurement": "glycan array binding signal (z-score)", "setting": "[12]", "value": 6.85}, {"measurement": "glycan array binding signal (z-score)", "setting": "[13]", "value": -0.229}, {"measurement": "glycan array binding signal (z-score)", "setting": "[14]", "value": -0.244}, {"measurement": "glycan array binding signal (z-score)", "setting": "[15]", "value": -0.24}, {"measurement": "glycan array binding signal (z-score)", "setting": "[16]", "value": -0.244}]}
